The results in this text go back to PubChem BioAssay AID1159506 (National Center for Advancing Translational Sciences (NCATS), 2015).

Whole data set: some 59,000 sequences, median the read-out near -0.00055, cut for the lowest 2% near -2. Shown is part of a subset that was picked to be rich in the lowest values.

This assay can be described thus: Identification of proteins required for the processing of the EWS-FLI1 nascent transcript.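 Further: robust z of luciferase light less the median z of siRNAs with the same seed.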 Particulars: TC32 Ewing sarcoma NR0B1-luc vs CMV-luc (EWS-FLI1 target promoter against control promoter), 48 h; screened at 20 nM (by protocol). Put shortly: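 TC32 Ewing sarcoma cells carrying NR0B1-promoter or CMV-promoter luciferase reporters were reverse-transfected with single siRNAs at 20 nM, three per gene genome-wide. Luminescence was read after 48 h and normalized to non-targeting controls.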
With AUCCAGUUAAUUCCAGAUG against NUDT1, the seed-corrected z-score is -3.9. In turn, UAUCUUUAAAGUGUAUCUA against FAM230B showed a seed-corrected z-score of 0.596. As for AUAGUAACGAUCAACUCCA against NDUFA1, the seed-corrected z-score was 0.512. Regarding AUGCAAGUAACUGAGAUCG against CLEC14A, the seed-corrected z-score was -1.2. The sequence AAUACCUCAACAUUGAUCC against LILRA6 gave a seed-corrected z-score of 0.22.

Consider UCUGCGACUCCUGUUCUGC against WRBP1, for which the seed-corrected z-score is 0.0575. UGGGUGUUCAUGACCUGCC against LMF1: the seed-corrected z-score is -2.6. In turn, UACACUCCUCUGAAGUUUG against ZNF396 showed a seed-corrected z-score of -0.508. UAGGAGAUAGCGAUGACCA against NPBWR1 had a seed-corrected z-score of 0.302. Consider UUCUCUAUCUCAUGAAUCC against RAB19, for which the seed-corrected z-score was 0.0141.

Take AGACUGAGCAGUAGGACUC against SLC35E4: the seed-corrected z-score was -2.41. The sequence AAAGUCUCCAGUACGAUGU against MROH3P yielded a seed-corrected z-score of 1.9. For the sequence UCAGUAGGCAUUGGAGCGG against CEBPA, the seed-corrected z-score amounted to -0.0618. Regarding UUGGAUCCAGUUGAUAACG against EPCAM, the seed-corrected z-score is 0.867. Next, UUUCAUUGAAGCGGAAGCG against CRYGD: 0.834; AUGACUUUAGGUCGCAUCG against FBXL12: -13.4; UCUAUGUUGACAACCUCUC against DSPP: 2.05.

Sequence UAUCUUGUGGUGGUAGAGC against METTL23 had a seed-corrected z-score of 0.782. On to UUUGCGGUCAGGUUUCACC against MTNR1A, for which the seed-corrected z-score was determined as -0.693. For the sequence UUCUGGUUUGUUUUCAGGC against BAG3, the seed-corrected z-score is -2.98. Next, UCUGGUAUCAGAAAGUUCG against BBS7: -0.128; UGUUAUAGAAUGACGCACC against DNAH11: -0.639; UUCAAUGCAUACAUAGAGC against ZNF585A: 0.552.

With UAAAUGACAUGCAGGAUUG against C17orf102, the seed-corrected z-score was -0.0252.

Consider AUGCUUAUAAUGACCACCA against SLC51B, for which the seed-corrected z-score was -2.22. UGCUCUGUAAUCACGGGCU against WARSP1 had a seed-corrected z-score of -1.94. For AUAGGUGUUGAUACGAGCC against SATB1, the seed-corrected z-score was determined as -0.199.

As to AUUGUUAUAGAAGCGGUCU against SPA17, the seed-corrected z-score was -0.602. Regarding AAACGUACCUUGUCAUUCC against TXK, the seed-corrected z-score is -0.645. Regarding UCCUUGUCCACAUGGAGAC against CREBZF, the seed-corrected z-score was determined as -1.01. As for UAACAUCUUGGAGCACUAC against CCDC54, the seed-corrected z-score is -0.239. Take UGAUCUAUGAGUACGUCCG against SBNO1: the seed-corrected z-score is -0.107. Take UAGGUAACUAUUUCUUCUC against CHURC1: the seed-corrected z-score is 1.33. For the sequence UGCGGUUGACCGUAUAGAC against KBTBD13, the seed-corrected z-score was -2.49. Regarding UCUCCUGUAACAGACUCUG against ERICH1, the seed-corrected z-score came to 0.83.

The sequence AUGGUUGCGGUAGAAGACG against PHYHIP came in with a seed-corrected z-score of 0.484.

UCUUGAUACAGAUUCCAUC against RFX8 gave a seed-corrected z-score of 0.516. For UUGGGCAUAAUGGAAGCUG against EIF2B2, the seed-corrected z-score is -1.39. For the sequence AAAUGUACUCGAUCCCAUG against CPA5, the seed-corrected z-score is -2.65. Turning to UCCAUUAUCCCAAUAGACC against PGM2, the seed-corrected z-score is -0.182.

In the case of UUAGUUCCUGGGUAUCUGC against SNAP47, the seed-corrected z-score is 1.17. AAACUUCUUGGGUUUCUAC against ZBTB8OSP1 returned a seed-corrected z-score of 0.246. UCCAGGUCAAGGGUAACGG against KIF7 yielded a seed-corrected z-score of -0.853. AUGAUGUUCCUUGAAGUUC against DHRS2 returned a seed-corrected z-score of -0.594. Turning to UCGUUGUAUACUUUGGUGC against PRKAR2B, the seed-corrected z-score was -0.139. Take UCAGGUAGCAGGGUAUUGG against LTA4H: the seed-corrected z-score is -0.0663. With UAUUUAUUGCGAGAAUCAG against CLCN4 the figure was -3.96; with AUCAGAAUCAGGAUAGGCC against RND2, 0.812. UCUGUCGAUAGUCUUCUCG against STIP1 had a seed-corrected z-score of 0.345. In the case of UUCUGAUGUAUGUUGAGCC against ZNF350, the seed-corrected z-score is -4.18. For UAUGGACCCAUCAUACUGG against CADM4, the seed-corrected z-score was 0.833. As to AAGUUUAUGGACAAUUUCC against SMYD5, the seed-corrected z-score was 0.313. In turn, UGCAGUACCAGGUUCAGGG against DOK1 gave a seed-corrected z-score of 0.361.

In the case of UCCAUUCCUAUACUAGUCC against ABCG2, the seed-corrected z-score is -0.43. In the case of AUUCGGGAUAUAUAGAUUG against LIN7C, the seed-corrected z-score was 0.308. Next, UACAGCUAAACUGUACAGC against ORC6: -2.09. Consider UAUUGUUCUUGUCCUUUUG against TERF1, for which the seed-corrected z-score is -0.319. UUGAGGUUACUGGAGCUGC against ZNF683: the seed-corrected z-score was -0.208.

AGUGGAUACAUAGCUGUCU against ZBTB45 displayed a seed-corrected z-score of -0.6. Regarding AUCCGAACACCCAUAAGCC against POLK, the seed-corrected z-score is -0.479. UUCAGUACAUCUCUGCAGG against RDH12 gave a seed-corrected z-score of 0.532. For the sequence UGAGAGAUAAUUUUGGGAG against SPDYC, the seed-corrected z-score is -12.8. Turning to UUCUCGUCUAGUUUGCAUC against SH3RF3, the seed-corrected z-score was 0.155. For the sequence AAUCUCUCGGUUUCGAUUC against HYKK, the seed-corrected z-score is 1.15. For UGAUCCAUGGGUUCGAUCC against ROCK2, the seed-corrected z-score turned out to be -0.007. As to UAGGGUUUGCCUUCGUGCU against CRIP1, the seed-corrected z-score was -3.24. In the case of UCUACAUCAAUCAAAUAUC against DUSP11, the seed-corrected z-score was 1.23.

Take UGCUAAAAUAGUCGCAUCC against LOC727919: the seed-corrected z-score is -0.265. For UGUUCUUGAACUGUAGUAC against RNF40, the seed-corrected z-score is 0.119. UUCCUUACCAUCAGGCAAG against DAP3: the seed-corrected z-score worked out at 0.589. Sequence AGUGUAACAGACAUCAUGC against DLAT registered a seed-corrected z-score of -0.966.

On to UAAAGGUUGAGAAACUUGA against PRPF38A, for which the seed-corrected z-score was -2.42. Take AGAGUGUCAAGCAGCAUGG against EEF1A1P33: the seed-corrected z-score is -2.33. Regarding UUUUCUCUCGUAUUAAUUG against GSDMB, the seed-corrected z-score turned out to be 0.329.

Take UGAUGUACUCCACUGAUGC against TFEC: the seed-corrected z-score was -0.552. As for AAUGUCAUUGCUGCGGUCC against SH3KBP1, the seed-corrected z-score is -0.331. For UAACGAAUAAUCAUCUUCC against ICE1, the seed-corrected z-score is 0.115. In the case of AAUGUUGUCAUAGCCGAUG against PSTPIP2, the seed-corrected z-score is -0.92. AAACGGUCCAGGUAAUUCA against CCND2: the seed-corrected z-score is -1.57. For AUGCUUAUAGUUGUUCUUC against POU1F1, the seed-corrected z-score was -2.19.

As for UUCUGGUUAGUCAUAUUGG against HDAC1, the seed-corrected z-score was -0.41. In the case of UUCUGCUUCAUGUUGAGCC against RECQL4, the seed-corrected z-score was found to be -0.111. For AUAGUAAAACCAAUUACCC against OR2J2, the seed-corrected z-score is -2.15. UCCUGGAGCACAUCAGUGC against ASPRV1: the seed-corrected z-score was 0.0418.
